Measurements: PubChem BioAssay
Activity calls are given as the source filed them.

What was measured:
[1] = test system: Human papillomavirus type 1a protein E7 (residues 44-93); assay: HPV1a E7 fragment binders on microarrays, primary screen, biochemical, small-molecule microarray, residues 44-93, 635 nm fluorescence (AID 1108); conditions: small-molecule microarray binding, fluorescence 635 nm; higher = more signal;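 further: E7 fragment applied at 1 µg/mL in TBST for 1 h at 4 C; score combines spot fluorescence with its signal to noise ratio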
[2] = modulators of HCV replicon luciferase signal, primary screen, HCV replication inhibitor project, Huh7 cells, luciferase reporter (AID 1109); conditions: 48 h, higher = more signal;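 further: huh7 hepatoma cells harbouring a luciferase neomycin HCV replicon reporter; luciferase luminescence as measure of HCV replicon replication; test concentration not given here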
[3] = target: Left-right determination factor 2 (Homo sapiens) (UniProt O00292); assay: LEFTY2 binders on small-molecule microarrays, primary screen, biochemical, small-molecule microarray, 635 nm fluorescence scan (AID 1110); conditions: LEFTY2 binding, higher = more signal
Left-right determination factor 2 (Homo sapiens), sequence (O00292 whole entry, looked up): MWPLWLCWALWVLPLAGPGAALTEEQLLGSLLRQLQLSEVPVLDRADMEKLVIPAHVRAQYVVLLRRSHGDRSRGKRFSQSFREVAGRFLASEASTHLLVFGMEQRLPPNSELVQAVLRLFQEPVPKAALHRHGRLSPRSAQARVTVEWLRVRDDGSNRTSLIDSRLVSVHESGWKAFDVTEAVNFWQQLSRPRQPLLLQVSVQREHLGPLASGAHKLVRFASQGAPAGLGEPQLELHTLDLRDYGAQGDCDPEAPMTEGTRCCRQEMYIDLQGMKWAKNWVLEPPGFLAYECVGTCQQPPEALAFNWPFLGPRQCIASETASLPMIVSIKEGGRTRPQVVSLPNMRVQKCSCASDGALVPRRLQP

[4] = target: Calmodulin-1 (Homo sapiens) (UniProt P0DP23); assay: CALM1 binders on microarrays, EGTA buffer, profiling panel, biochemical, small-molecule microarray, Cy5-labelled CALM1 (AID 1111); conditions: Cy5-CALM1 binding fluorescence, higher = more signal;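 further: labelled calmodulin applied in Tris saline Tween buffer holding calcium plus EGTA and DTT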
[5] = target: Calmodulin-1 (Homo sapiens) (UniProt P0DP23); assay: calcium-bound CALM1 binders on microarrays, profiling panel, artefact control for SMM control-protein annotation, biochemical, small-molecule microarray, Cy5-labelled CALM1, plus calcium (AID 1112); conditions: Cy5-CALM1 binding fluorescence, higher = more signal;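 further: score merges spot fluorescence with signal to noise from triplicate slides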
[6] = small-molecule microarray binders of probe aWnt5a, primary screen, biochemical, biotinylated probe, 635/667 nm fluorescence (AID 1113); conditions: higher = more signal;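 further: score merges 667 nm fluorescence intensity with signal-to-noise per printed feature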
[7] = small-molecule microarray binders of probe aShh, primary screen, biochemical, biotinylated probe, 635/667 nm fluorescence (AID 1114); conditions: higher = more signal;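 further: probe is biotin-labelled aShh protein from a stem cell growth factor screen; measures binding of labelled protein to compounds printed on the slide; score merges feature fluorescence at 667 nm with signal-to-noise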
[8] = small-molecule microarray binders of probe aNog, primary screen, biochemical, biotinylated probe, 635/667 nm fluorescence (AID 1115); conditions: higher = more signal;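 further: probe is biotinylated aNog protein used at 0.15 µg/mL for 1 h at 4 C; z-score combines 667 nm fluorescence of each spot with its signal to noise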
[9] = target: Torsin-1A-interacting protein 1 (Homo sapiens) (UniProt Q5JTV8); assay: LAP1 binders from COS7 cell lysate, primary screen, small-molecule microarray, 635/667 nm fluorescence (AID 1116); conditions: COS7-hLAP1 lysate binding, 635 nm fluorescence, higher = more signal
Torsin-1A-interacting protein 1 (Homo sapiens), sequence (Q5JTV8 whole entry, looked up): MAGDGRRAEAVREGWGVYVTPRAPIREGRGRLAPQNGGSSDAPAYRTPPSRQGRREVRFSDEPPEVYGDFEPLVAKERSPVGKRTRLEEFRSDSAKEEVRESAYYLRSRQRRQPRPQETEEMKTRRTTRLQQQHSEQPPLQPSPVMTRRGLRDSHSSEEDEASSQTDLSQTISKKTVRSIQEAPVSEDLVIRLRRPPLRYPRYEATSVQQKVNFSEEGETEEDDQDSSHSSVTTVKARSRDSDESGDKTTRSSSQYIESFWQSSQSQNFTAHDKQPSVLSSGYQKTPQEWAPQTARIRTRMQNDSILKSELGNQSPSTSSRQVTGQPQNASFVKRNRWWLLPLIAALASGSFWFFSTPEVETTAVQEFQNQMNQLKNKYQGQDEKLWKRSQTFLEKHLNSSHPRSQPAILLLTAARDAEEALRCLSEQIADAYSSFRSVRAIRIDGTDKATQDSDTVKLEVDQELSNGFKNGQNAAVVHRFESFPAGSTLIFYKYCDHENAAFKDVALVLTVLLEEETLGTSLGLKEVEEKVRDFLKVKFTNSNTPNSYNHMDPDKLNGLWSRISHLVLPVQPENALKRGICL

[10] = target: Alpha-bungarotoxin (Bungarus multicinctus) (UniProt P60615); assay: alpha-bungarotoxin binders on microarray, profiling panel, artefact control for SMM control protein annotation, biochemical, small-molecule microarray, Alexa647 label, 635/667 nm fluorescence (AID 1117); conditions: alpha-BTX-A647 binding fluorescence, higher = more signal
Alpha-bungarotoxin (Bungarus multicinctus), sequence (P60615 whole entry, looked up): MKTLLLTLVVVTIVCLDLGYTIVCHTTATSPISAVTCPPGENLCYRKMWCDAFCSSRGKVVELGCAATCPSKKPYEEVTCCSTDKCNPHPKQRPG

[11] = target: Albumin (Bos taurus) (UniProt P02769); assay: bovine serum albumin binders on microarray, profiling panel, artefact control for SMM control protein annotation, biochemical, small-molecule microarray, Alexa647 label, 635/667 nm fluorescence (AID 1118); conditions: BSA-A647 binding, fluorescence 635 nm, higher = more signal;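 further: score merges 667 nm emission intensity and signal-to-noise per printed compound spot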
Albumin (Bos taurus), sequence (P02769 whole entry, looked up): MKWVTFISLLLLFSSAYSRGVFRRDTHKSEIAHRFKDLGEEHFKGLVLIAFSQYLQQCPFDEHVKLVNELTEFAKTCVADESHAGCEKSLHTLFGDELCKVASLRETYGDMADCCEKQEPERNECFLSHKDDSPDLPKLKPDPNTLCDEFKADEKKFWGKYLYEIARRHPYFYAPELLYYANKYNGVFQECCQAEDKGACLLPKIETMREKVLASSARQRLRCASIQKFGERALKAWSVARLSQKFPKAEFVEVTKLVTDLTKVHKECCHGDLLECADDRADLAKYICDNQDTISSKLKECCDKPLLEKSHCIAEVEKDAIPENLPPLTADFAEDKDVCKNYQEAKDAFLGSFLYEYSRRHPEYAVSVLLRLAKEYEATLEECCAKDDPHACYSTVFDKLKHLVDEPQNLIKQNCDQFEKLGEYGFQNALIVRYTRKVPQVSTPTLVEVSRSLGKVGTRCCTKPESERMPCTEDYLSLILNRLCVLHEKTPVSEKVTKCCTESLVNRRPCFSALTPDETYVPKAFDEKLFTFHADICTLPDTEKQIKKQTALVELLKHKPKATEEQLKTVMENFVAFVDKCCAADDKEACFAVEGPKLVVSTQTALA

[12] = small-molecule microarray binders of probe aXIP, primary screen, biochemical, NeuroSMM set, 635/667 nm fluorescence (AID 1119); conditions: higher = more signal, called active from +8 up or from −8 down;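 further: probe is the protein aXip251-270 applied at 1 µg/mL to compound-printed slides; binding of probe to printed compounds measured as 667 nm fluorescence plus signal to noise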
[13] = small-molecule binders of probe aNOTCH3, primary screen, biochemical, small-molecule microarray, 635/667 nm fluorescence (AID 1120); conditions: higher = more signal;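 further: probe is a biotin-tagged antibody raised against NOTCH3 rather than NOTCH3 protein; score merges spot fluorescence near 667 nm with spot signal to noise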
[14] = small-molecule binders of probe aNOTCH2, primary screen, biochemical, small-molecule microarray, 635/667 nm fluorescence (AID 1121); conditions: higher = more signal;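 further: score merges feature fluorescence read at 667 nm with its signal to noise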
[15] = target: Carbonic anhydrase 2 (Homo sapiens) (UniProt P00918); assay: CAII small-molecule binders, profiling panel, biochemical, small-molecule microarray, Alexa647-labelled CAII (AID 1122); conditions: CAII-A647 binding fluorescence, higher = more signal
[16] = COS7 lysate on small-molecule microarray, probe aHis, 635 nm (AID 1123); conditions: COS7 cell lysate, fluorescence, higher = more signal;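 further: z-score combines 667nm fluorescence intensity with signal-to-noise per printed compound spot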
[17] = compound binding in COS7 lysate, probe aLAP1, primary screen, cell lysate, small-molecule microarray (AID 1124); conditions: probe aLAP1, fluorescence, higher = more signal;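 further: lysate comes from COS7 cells expressing LAP1 and is applied at 0.3 µg/mL; score merges spot fluorescence near 667 nm with signal-to-noise over triplicate slides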
[18] = test system: Sam68 (KHDRBS1); assay: Sam68 small-molecule binders, primary screen, biochemical, small-molecule microarray, 635 nm fluorescence (AID 1125); conditions: small-molecule microarray binding, higher = more signal;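 further: score merges 667 nm channel intensity with signal to noise over triplicate slides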
[19] = test system: Chordin-like protein 2 (CHRDL2); assay: CHRDL2 small-molecule binders, primary screen, biochemical, small-molecule microarray, 635 nm fluorescence (AID 1126); conditions: small-molecule microarray binding, fluorescence 635 nm; higher = more signal;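 further: printed compound slides probed with Chrdl2 protein at 4 µg/mL for 1 h at 4 C; score merges 667 nm emission intensity with signal to noise over three replicate slides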
[20] = target: Concanavalin-A (Canavalia ensiformis) (UniProt P02866); assay: ConA small-molecule binders, primary screen, artefact control for SMM control protein annotation, biochemical, small-molecule microarray, Alexa647 label, 635 nm (AID 1127); conditions: ConA-A647 binding fluorescence, higher = more signal;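 further: z combines 667 nm emission intensity with signal-to-noise across three replicate slides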
Concanavalin-A (Canavalia ensiformis), sequence (P02866 whole entry, looked up): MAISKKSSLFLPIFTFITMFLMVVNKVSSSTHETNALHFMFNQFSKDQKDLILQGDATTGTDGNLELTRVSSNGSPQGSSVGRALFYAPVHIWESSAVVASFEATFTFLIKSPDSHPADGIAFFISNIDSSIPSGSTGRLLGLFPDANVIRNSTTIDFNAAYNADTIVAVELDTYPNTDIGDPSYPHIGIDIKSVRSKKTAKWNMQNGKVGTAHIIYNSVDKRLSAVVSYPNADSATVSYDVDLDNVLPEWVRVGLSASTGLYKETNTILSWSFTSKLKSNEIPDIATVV

Row | SMILES | composite z-score [1] | z-score [2] | composite z-score [3] | composite z-score [4] | composite z-score [5] | composite z-score [6] | composite z-score [7] | composite z-score [8] | composite z-score [9] | composite z-score [10] | composite z-score [11] | composite Z-score [12] | composite z-score [13] | composite z-score [14] | composite z-score [15] | composite z-score [16] | composite z-score [17] | composite z-score [18] | composite z-score [19] | composite z-score [20]
1 | COCC1=C2[C@@H](CCc3ccccc3)OB(O)C[C@@H]2n2c(=O)n(-c3ccccc3)c(=O)n2C1 | -0.289 | 0.332 | 0.26 | -0.455 | -0.438 | -0.158 | -0.304 | -0.213 | 0.152 | -0.148 | 0.352 | -0.532 (inactive) | -0.0204 | -0.0649 | 0.0995 | -0.0955 | 0.0421 | -0.0265 | 0.198 | -0.0151
2 | CC(C)=C1C(=O)C(c2ccccc2)=C2CN3C(=O)N(CCc4ccccc4)C(=O)[C@]3(Cc3ccc(F)cc3)[C@H]21 | 0.891 | -0.864 | -1.67 | 0.327 | 0.32 | 0.229 | 0.0431 | -0.761 | -0.248 | -0.547 | 0.697 | 1.87 (inactive) | 0.186 | 0.148 | 0.306 | 1.04 | 0.34 | 0.639 | -2.22 | -1.05
3 | COC(=O)c1c(CC[C@@H](CO)NC(=O)N[C@H](Cc2ccccc2)Cn2cc(-c3ccccc3N)nn2)oc(C(C)=O)c1C(=O)OC | 0.734 | -1.35 | -0.104 | -0.0936 | -0.656 | -0.001 | 0.0326 | 1.12 | 1.54 | 0.57 | 0.484 | -0.202 (inactive) | 0.237 | 0.115 | 0.0874 | 1.31 | 0.481 | 0.938 | 0.509 | -0.0831
4 | COCCOC(=O)N1C(=O)[C@@]2(c3ccccc31)[C@H](C(N)=O)[C@H]1C(=O)O[C@H](c3ccccc3)[C@H](c3ccccc3)N1[C@@H]2c1ccccc1OCCO | 1.32 | -2.2 | 0.565 | 2.3 | 0.668 | -0.0118 | -0.0035 | 0.162 | 4.3 | 2.62 | 0.834 | 0.839 (inactive) | 0.198 | 0.0959 | 0.749 | 2.02 | 1.06 | 1.3 | 0.522 | 1.15
5 | CO[C@@H]1COC(=O)CC=C[C@@H](C)[C@@H]2C=C[C@H](O)[C@@H](COC(=O)CCC[C@H]1C)O2 | -1.05 | -1.96 | 1.31 | -0.859 | -1.7 | -0.0721 | 0.211 | -0.0755 | 0.962 | -0.394 | -0.203 | 0.135 (inactive) | 0.0319 | -0.184 | -0.455 | -1.2 | 0.0206 | 0.0503 | 1.3 | -0.239
6 | CC(=O)OC[C@H]1O[C@H](CCON=C(C)CCC(=O)OC[C@H]2O[C@H](C#Cc3ccccc3)C=C[C@@H]2Oc2ccc(C)cc2)C=C[C@@H]1OC(C)=O | -0.187 | -0.0572 | 0.977 | -0.367 | -0.5 | -0.131 | -0.138 | -0.423 | 0.245 | 1.24 | 0.208 | 0.131 (inactive) | 0.0322 | -0.204 | -0.085 | 0.1 | 0.448 | 0.287 | 0.401 | 0.194
7 | CCOC(=O)CCN1C(=O)[C@H]2[C@H]3[C@H](O)[C@H](O)CC(=NNC(=O)OCc4ccc(OC)cc4)[C@@H]3CC[C@H]2C1=O | -0.75 | -0.552 | 0.554 | 0.715 | -0.0636 | -0.124 | -0.323 | -0.118 | 0.94 | 1.21 | 0.0708 | 0.101 (inactive) | -0.153 | -0.104 | 0.244 | 1.31 | -0.239 | 0.427 | 0.388 | 1.09
8 | COCCOC(=O)N1C(=O)[C@@]2(c3cc(C#CCNC(N)=O)ccc31)[C@H](c1ccccc1OCCO)N1[C@H](c3ccccc3)[C@H](c3ccccc3)OC(=O)[C@H]1[C@@H]2C(=O)N1CCN(c2ncccn2)CC1 | 0.648 | -0.672 | 0.377 | 0.821 | 0.749 | 0.0326 | -0.108 | -0.105 | 1.01 | 2.14 | 0.583 | 0.339 (inactive) | 0.169 | -0.0028 | 0.537 | 1.92 | 0.579 | 1.32 | -0.119 | 1.06
9 | CC(=O)OC[C@H]1O[C@H](CCON=C[C@@H](C)[C@H](OCc2ccccc2)C(C)C)C=C[C@@H]1OC(C)=O | 0.837 | -0.461 | 0.646 | -0.501 | -0.911 | 0.0181 | -0.214 | -0.215 | 0.619 | 0.13 | 0.0841 | -0.313 (inactive) | 0.214 | -0.0716 | -0.249 | -0.039 | 0.148 | 0.997 | 0.755 | 0.0066
10 | CC(=O)OC[C@H]1O[C@H](C#CCCCc2ccccc2)C=C[C@@H]1OC(C)=O | 0.108 | -2.99 | 0.615 | -0.826 | -0.794 | -0.118 | -0.0474 | -0.493 | 0.298 | 0.155 | 0.495 | 0.0117 (inactive) | -0.0647 | -0.0772 | -0.155 | 0.622 | 0.46 | 0.459 | 0.192 | -0.077
11 | CCCNC(=O)OC[C@H]1O[C@H](CCON=CC[C@@H]2C=C[C@H](OC(C)=O)[C@@H](COC(C)=O)O2)C=C[C@@H]1Oc1ccc(OC)cc1 | 0.791 | 0.0229 | 0.667 | -0.625 | -0.867 | -0.0718 | -0.442 | -0.267 | 0.444 | 0.945 | 0.619 | -0.263 (inactive) | 0.0131 | -0.14 | -0.0893 | 0.0884 | 0.394 | 0.911 | 0.593 | 0.0162
12 | CCCNC(=O)OC[C@H]1O[C@H](CCON=C[C@@H](OC)[C@H](C)C=CCC(=O)OC)C=C[C@@H]1Oc1ccc(OC)cc1 | 0.0209 | -1.72 | 0.453 | -1.81 | -0.848 | -0.119 | -0.01 | -0.318 | 0.322 | 0.908 | -1.05 | -0.431 (inactive) | 0.142 | -0.192 | 0.0769 | 0.438 | 0.325 | 0.693 | 1.16 | -1.26
13 | CCc1cc2c(nc1CC)CCN(CCC(C)=NO[C@@H](C)c1cc(-c3c(C)cc(C)cc3C)no1)C2 | 0.0525 | -1.87 | -0.368 | 0.0642 | -0.363 | -0.195 | -0.0709 | 0.0014 | 0.0675 | 0.297 | 0.417 | -0.128 (inactive) | -0.146 | -0.0649 | -0.195 | 0.778 | -0.126 | 0.353 | -0.121 | 0.765
14 | C=CCNC(=O)[C@H]1[C@@H]2C(=O)O[C@@H](c3ccccc3)[C@@H](c3ccccc3)N2[C@@H](c2ccc(O)cc2)[C@]12C(=O)N(C(=O)OCCOC)c1ccc(C#CC3=CCCCC3)cc12 | 1.04 | -0.812 | 0.879 | 1.64 | 0.566 | 0.523 | 1.92 | 2.64 | 2.09 | 1.79 | 0.633 | 0.62 (inactive) | 1.27 | 0.396 | 0.296 | 2.23 | 1.78 | 1.3 | 0.966 | 1.09
15 | CCOC(=O)CCN1C(=O)[C@H]2[C@H]3[C@H](O)C=CC(=O)[C@@H]3CC[C@H]2C1=O | -0.219 | 0.158 | 0.61 | -0.0738 | -0.583 | -0.202 | -0.262 | -0.147 | 0.174 | 0.335 | -0.186 | 0.422 (inactive) | -0.0449 | -0.0686 | -0.078 | 0.107 | -0.225 | 0.323 | 0.34 | 0.412
16 | CN1C(=O)C2C=CC(C(O)c3ccc(I)cc3)N(NC(=O)OC(C)(C)C)C2C1=O (stereo not given) | 1.41 | 0.0411 | 0.0192 | 0.526 | 0.202 | -0.0165 | 0.151 | 1.26 | 1.4 | 1.01 | 0.825 | -0.252 (inactive) | 0.435 | 0.17 | 0.719 | 2.18 | 0.555 | 1.31 | -0.294 | 0.898
17 | NC(=O)NCC#Cc1ccc2c(c1)[C@]1(C(=O)N2)[C@H](c2ccc(O)cc2)N2[C@H](c3ccccc3)[C@H](c3ccccc3)OC(=O)[C@H]2[C@@H]1C(=O)N1CCCCCCC1 | 1.19 | -0.421 | 0.258 | 0.822 | 0.675 | 0.338 | 0.462 | -0.623 | 2.42 | 1.34 | -0.476 | 0.645 (inactive) | 0.976 | -0.172 | 0.39 | 0.594 | 0.596 | 0.792 | 0.983 | 0.848
